Measured values taken from PubChem BioAssay AID1159580 (chemical genetic matrix, 2015).
The whole screen tested about 5,500 compounds, of which about 2,000 (36%) were called active. Not shown: some 18% with an inconclusive outcome. Some of the results follow. A number with no mark means an inactive call. Rule as the data show it: active = normalized growth mostly below about 0.91 (no sharp cut-off); inconclusive = no clear call, values can overlap the other calls; inactive = mostly above about 0.92.

Experiment: chemical genetic growth profiling, strain panel (AID 1159580);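 also: tested at 20 µM; growth read once vehicle control cultures reached saturation at 30 °C; 1 = growth at the plate median or of vehicle wells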
Settings: S. cerevisiae deletion strains, growth OD

O=C(Nc1cccc(Cl)c1)O/N=C1\CCCc2occc21
normalized growth (locus YAR019C, strain CDC15, stronger effect = lower value): 0.937
normalized growth (locus YBL105C, strain PKC1, stronger effect = lower value): 0.952
normalized growth (locus YBR135W, strain CKS1, stronger effect = lower value): 0.936
normalized growth (locus YBR136W, strain MEC1, stronger effect = lower value): 0.939
normalized growth (locus YBR160W, strain CDC28, stronger effect = lower value): 0.943
normalized growth (locus YDL017W, strain CDC7, stronger effect = lower value): 0.949
normalized growth (locus YDL028C, strain MPS1, stronger effect = lower value): 0.933
normalized growth (locus YDL101C, strain DUN1, stronger effect = lower value): 0.965
normalized growth (locus YDL108W, strain KIN28, stronger effect = lower value): 0.929
normalized growth (locus YDL132W, strain cdc53, stronger effect = lower value): 0.917
normalized growth (locus YDL214C, strain PRR2, stronger effect = lower value): 0.809
normalized growth (locus YDR052C, strain DBF4, stronger effect = lower value): 0.964
normalized growth (locus YDR054C, strain cdc34, stronger effect = lower value): 0.927
normalized growth (locus YDR226W, strain ADK1, stronger effect = lower value): 0.945
normalized growth (locus YDR477W, strain SNF1, stronger effect = lower value): 0.798
normalized growth (locus YER123W, strain YCK3, stronger effect = lower value): 0.759
normalized growth (locus YER133W, strain GLC7, stronger effect = lower value): 0.789
normalized growth (locus YFL009W, strain cdc4, stronger effect = lower value): 0.925
normalized growth (locus YFL029C, strain CAK1, stronger effect = lower value): 0.941
normalized growth (locus YFR003C, strain YPI1, stronger effect = lower value): 0.937
normalized growth (locus YFR019W, strain FAB1, stronger effect = lower value): 0.944
normalized growth (locus YFR028C, strain CDC14, stronger effect = lower value): 0.935
normalized growth (locus YGR040W, strain KSS1, stronger effect = lower value): 0.83
normalized growth (locus YGR052W, strain FMP48, stronger effect = lower value): 0.8
normalized growth (locus YGR092W, strain DBF2, stronger effect = lower value): 0.69
normalized growth (locus YHR030C, strain SLT2, stronger effect = lower value): 0.649 (active)
normalized growth (locus YHR079C, strain IRE1, stronger effect = lower value): 0.667
normalized growth (locus YHR082C, strain KSP1, stronger effect = lower value): 0.752
normalized growth (locus YHR205W, strain SCH9, stronger effect = lower value): 0.659
normalized growth (locus YIL147C, strain SLN1, stronger effect = lower value): 0.943
normalized growth (locus YJL095W, strain BCK1, stronger effect = lower value): 0.671
normalized growth (locus YJL128C, strain PBS2, stronger effect = lower value): 0.954
normalized growth (locus YJL157C, strain FAR1, stronger effect = lower value): 0.842
normalized growth (locus YJR016C, strain ILV3, stronger effect = lower value): 0.931
normalized growth (locus YJR066W, strain TOR1 (second series), stronger effect = lower value): 0.86
normalized growth (locus YJR066W, strain TOR1, stronger effect = lower value): 0.742
normalized growth (locus YKL048C, strain ELM1, stronger effect = lower value): 0.899
normalized growth (locus YKL067W, strain YNK1, stronger effect = lower value): 0.817
normalized growth (locus YKL101W, strain HSL1, stronger effect = lower value): 0.829
normalized growth (locus YKL193C, strain SDS22, stronger effect = lower value): 0.926
normalized growth (locus YKL203C, strain TOR2, stronger effect = lower value): 0.792
normalized growth (locus YLR113W, strain HOG1, stronger effect = lower value): 0.613 (active)
normalized growth (locus YLR133W, strain CKI1, stronger effect = lower value): 0.843
normalized growth (locus YLR403W, strain SFP1, stronger effect = lower value): 0.748
normalized growth (locus YML070W, strain DAK1, stronger effect = lower value): 0.788
normalized growth (locus YMR001C, strain CDC5, stronger effect = lower value): 0.935
normalized growth (locus YMR205C, strain PFK2 (second series), stronger effect = lower value): 0.831
normalized growth (locus YMR277W, strain FCP1, stronger effect = lower value): 0.932
normalized growth (locus YNL006W, strain LST8, stronger effect = lower value): 0.939
normalized growth (locus YNL020C, strain ARK1, stronger effect = lower value): 0.828
normalized growth (locus YNL161W, strain CBK1, stronger effect = lower value): 0.945
normalized growth (locus YNL183C, strain NPR1, stronger effect = lower value): 0.652
normalized growth (locus YNL207W, strain RIO2, stronger effect = lower value): 0.936
normalized growth (locus YNL222W, strain SSU72, stronger effect = lower value): 0.929
normalized growth (locus YNL307C, strain MCK1 (second series), stronger effect = lower value): 0.83
normalized growth (locus YOL078W, strain AVO1, stronger effect = lower value): 0.923
normalized growth (locus YOL136C, strain PFK27, stronger effect = lower value): 0.798
normalized growth (locus YOR061W, strain CKA2, stronger effect = lower value): 0.85
normalized growth (locus YOR119C, strain RIO1, stronger effect = lower value): 0.847
normalized growth (locus YOR231W, strain MKK1, stronger effect = lower value): 0.672
normalized growth (locus YOR329C, strain SCD5, stronger effect = lower value): 0.959
normalized growth (locus YPL031C, strain PHO85, stronger effect = lower value): 0.741
normalized growth (locus YPL153C, strain RAD53, stronger effect = lower value): 0.772
normalized growth (locus YPL204W, strain HRR25, stronger effect = lower value): 0.773
normalized growth (locus YPL209C, strain IPL1, stronger effect = lower value): 0.947
normalized growth (locus YPL256C, strain CLN2, stronger effect = lower value): 0.631 (active)
normalized growth (locus YPR025C, strain CCL1, stronger effect = lower value): 0.943
normalized growth (locus YPR106W, strain ISR1, stronger effect = lower value): 0.944
normalized growth (locus YPR111W, strain DBF20, stronger effect = lower value): 0.918
normalized growth (strain NNK1, stronger effect = lower value): 0.927
normalized growth (strain TSCII, stronger effect = lower value): 0.927
